Screening data (PubChem BioAssay)
PTHR1 ag: qHTS for PTHR1 Agonists: Primary Screen; Parathyroid hormone/parathyroid hormone-related peptide receptor (Homo sapiens), Q03431; HEK293 GP2 PTHR1 cells, GloSensor cAMP luminescence, 1 h; Potency, µM (highest dose often 115 µM), actives largely listed as activators; 410,000 tested, 0.075% active; AID 743266, 2014; also: nearly all actives have a fitted effect of over 55% in size
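HEK-293-derived GP2 cells expressing PTHR1 and a GloSensor cAMP reporter, 3,000/well, plated overnight, given luciferin plus IBMX (each 0.5 mM as added) for 1 h at 37 °C, then compound for 1 h at 37 °C. Luminescence was read after 15 min at room temperature.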
p53 reactivation: qHTS assay for re-activators of p53 using a Luc reporter | H1299 p53-A138V BP100-luciferase reporter, luminescence, 24 h | Potency, µM (titrated, usually from 92.2 µM), hits mostly activators | 320,000 tested, 0.063% active; also: nearly all actives have a fitted effect of over 45% in size
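p53-null H1299 cells stably carrying temperature-sensitive p53-A138V and a BP100-luciferase reporter were pinned with compounds (4-point, 1:5 series) and held 24 hrs at 37 deg C. Luminescence was read 10 min after detection reagent.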
LDHA inh: qHTS assay for inhibitors of human lactate dehydrogenase; L-lactate dehydrogenase A chain (Homo sapiens), P00338; purified LDHA, NADH/diaphorase-resazurin fluorescence; stronger effect = lower value; activity change, % (values are at about 110 or 230 µM); 480,000 tested, 0.15% active; AID 1347041, 2019; in the data active = activity change below about -30%; inconclusive = mostly about -25% to -30%
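Human LDH5 at 2 nM final in Tris HCl pH 7.4 with 0.06 mM NADH and 0.2 mM pyruvate, reacted 5 minutes at room temperature. Remaining NADH coupled via diaphorase/resazurin; resorufin fluorescence read at 0 and 20 minutes, normalized to enzyme-free and DMSO wells.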
BRCA1 expr up: qHTS Assay to Identify Small Molecule Activators of BRCA1 Expression | MCF7-BRCA1-FFLuc reporter, luminescence, 48 h; response scale: scaled: vehicle 0%, 10 µM genistein 100% | 380,000 tested, 1.1% active | AID 624202, 2012 | Potency, µM (doses to about 46.1 µM), actives largely listed as activators; also: nearly all actives have a fitted effect of over 80% in size
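Activators of BRCA1 expression were detected as increased firefly luciferase luminescence in engineered MCF7 cells after 48 h compound incubation. Signals were scaled to genistein 10 microM as full activation.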
RGS4 inhibitor: Inhibitors of Regulator of G Protein Signaling (RGS) 4: qHTS; Potency, µM (titrated, usually from 114 µM), most hits filed as inhibitors; Transcreener GDP fluorescence polarization, RGS4-accelerated GTP hydrolysis; AID 504845, 2011; Regulator of G-protein signaling 4 (Homo sapiens), P49798; 390,000 tested, 0.039% active; also: nearly all actives have a fitted effect of over 75% in size
Target sequence (P49798 whole entry, looked up): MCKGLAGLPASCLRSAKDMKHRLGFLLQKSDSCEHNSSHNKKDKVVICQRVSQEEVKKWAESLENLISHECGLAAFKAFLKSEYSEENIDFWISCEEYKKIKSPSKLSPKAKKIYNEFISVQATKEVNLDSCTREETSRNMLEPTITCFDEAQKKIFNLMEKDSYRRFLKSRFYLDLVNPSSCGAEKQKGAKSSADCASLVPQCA
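MLSMR compounds (23 nl, pin-transferred) preincubated 10 min at room temperature with a 500nM (2x) first reagent, then RGS4 at 900nM (2x) plus Transcreener GDP mix added; fluorescence polarization (620/688 nm) read before and after 90 min at 30 °C.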
Hits are given with their value; [ ] = dose if it differs, or a comment. In the library only some 1.1% were active in any assay of this set; here they are far more common. Unless noted, calls follow the shape of the dose curve; as a rule, active = well fitted curve in the direction sought with a large enough effect; inconclusive = small, poorly fitted or top-dose-only effect, or another doubt; inactive = no such curve, though single readings can be large; an effect the other way counts as inactive or inconclusive.

How did CCOc1ccc(CNCc2ccco2)cc1Cl do in these assays?
LDHA inh: inactive

How did CC1CCCC(NC(=O)c2n[nH]c(=O)c3ccccc23)C1C (configuration not stated) do in these assays?
PTHR1 ag: inactive; p53 reactivation: inactive; LDHA inh: inactive; BRCA1 expr up: 11µM; RGS4 inhibitor: inactive

How did COc1ccccc1CNCC(=O)Nc1ccc(N2CCOCC2)cc1 do in these assays?
PTHR1 ag: inactive; p53 reactivation: inactive; LDHA inh: inactive; BRCA1 expr up: inactive; RGS4 inhibitor: inactive[11.4 µM]

Results for CCn1c(SCC(=O)c2ccccc2)nnc1-c1cnccn1 ?
PTHR1 ag: inactive; p53 reactivation: inactive; LDHA inh: inactive; BRCA1 expr up: 10µM; RGS4 inhibitor: inactive

What do the screens show for `Cc1c2c(nc3ccccc13)CCc1ccccc1-2`?
LDHA inh: inactive

How did Cc1noc(C)c1C(=O)OCC(=O)Nc1ccc(N2CCOCC2)cc1 do in these assays?
PTHR1 ag: 18µM; p53 reactivation: inactive; LDHA inh: inactive; BRCA1 expr up: inactive; RGS4 inhibitor: inactive

How did CC(=O)Nc1cc(C(=O)OCC(=O)c2ccc(C)cc2)ccc1C do in these assays?
PTHR1 ag: inactive; p53 reactivation: 28µM; LDHA inh: inactive; BRCA1 expr up: inconclusive; RGS4 inhibitor: inactive

How did c1ccc(CN=C2NN=C(c3ccccc3)CS2)cc1 do in these assays?
PTHR1 ag: inactive; p53 reactivation: inconclusive; LDHA inh: inactive; BRCA1 expr up: inactive; RGS4 inhibitor: inactive

What do the screens show for `CCCc1c(C)[nH]c2c(Br)cccc2c1=O`?
LDHA inh: inactive

Results for CCN1CCCC1CNC(=O)C1CCN(S(=O)(=O)c2ccc3c(ccn3CC)c2)CC1 (configuration not stated) ?
LDHA inh: inactive

How did O=C(NC1=NCCS1)c1cccc(OC(F)F)c1 do in these assays?
PTHR1 ag: inactive; p53 reactivation: inactive; LDHA inh: inactive; BRCA1 expr up: 2.8µM; RGS4 inhibitor: inactive

How did CNc1nc(-c2ccc([N+](=O)[O-])cc2)cs1 do in these assays?
PTHR1 ag: inactive; p53 reactivation: inactive; LDHA inh: inactive; BRCA1 expr up: 10µM; RGS4 inhibitor: inconclusive

What do the screens show for `COc1ccccc1NC(=O)Nc1ccc(N2CCOCC2)cc1`?
PTHR1 ag: inactive; p53 reactivation: inactive; LDHA inh: inactive; BRCA1 expr up: 7.1µM; RGS4 inhibitor: inactive

What do the screens show for `OCCn1c(SCCOc2ccccc2)nc2ccccc21`?
PTHR1 ag: inactive; p53 reactivation: inactive; LDHA inh: inactive; BRCA1 expr up: inactive; RGS4 inhibitor: inactive

What do the screens show for `CC1CCCC(NC(=O)CCCc2cccs2)C1C` (configuration not stated)?
LDHA inh: inactive

How did CCOc1ccc2[nH]cc(S(=O)(=O)c3ccc(Cl)cc3)c(=O)c2c1 do in these assays?
PTHR1 ag: inactive; p53 reactivation: inactive; LDHA inh: -44; BRCA1 expr up: inactive; RGS4 inhibitor: inactive

Results for Cc1ccc(F)cc1NS(=O)(=O)c1ccc(N2CC(C(=O)O)CC2=O)cc1 (configuration not stated) ?
LDHA inh: inactive

Results for CCNC(=O)NC(=O)C(C)OC(=O)c1cc(-c2cccs2)nc2ccccc12 (configuration not stated) ?
LDHA inh: inactive

What do the screens show for `NC(=O)C(Oc1cc(Cl)ccc1Cl)c1ccc(F)cc1` (configuration not stated)?
LDHA inh: inactive

How did Cc1cc(C)c(S(=O)(=O)c2ccccc2)c(OC(=O)c2c(Cl)cc(Cl)cc2Cl)n1 do in these assays?
PTHR1 ag: inactive; p53 reactivation: inactive; LDHA inh: inactive; BRCA1 expr up: inactive; RGS4 inhibitor: inactive

How did CC(C)(C)n1ncc2c(=O)n(CC(=O)c3ccc(Cl)cc3)cnc21 do in these assays?
PTHR1 ag: inactive; p53 reactivation: inconclusive; LDHA inh: inactive; BRCA1 expr up: 2.2µM; RGS4 inhibitor: inactive

How did O=C(CC1CCCCC1)NCc1ccc(Cl)cc1 do in these assays?
PTHR1 ag: inactive; p53 reactivation: inconclusive; LDHA inh: inactive; BRCA1 expr up: 11.2µM; RGS4 inhibitor: inactive

How did Cc1nc2ccc(Cl)cc2cc1C(=O)N(C)CC1COc2ccccc2O1 (configuration not stated) do in these assays?
LDHA inh: inactive

Results for COC(=O)c1ccc(NC(=O)Nc2ccc(F)cc2F)cc1 ?
PTHR1 ag: inactive; p53 reactivation: inactive; LDHA inh: inactive; BRCA1 expr up: 3.2µM; RGS4 inhibitor: inactive

Results for Cc1ccc(NC(=O)Nc2ccc3c(c2)OCO3)c(Br)c1 ?
PTHR1 ag: inactive; p53 reactivation: inactive; LDHA inh: inactive; BRCA1 expr up: 1.8µM; RGS4 inhibitor: inactive

What do the screens show for `Cc1n[nH]c(C)c1S(=O)(=O)N1CCC(C)CC1`?
LDHA inh: inactive

Results for O=C(NCCc1ccccc1)c1cccc2c(-c3ccc(F)c(F)c3)coc12 ?
PTHR1 ag: inactive; LDHA inh: inactive; BRCA1 expr up: inactive

Results for CCCCCCOc1ccc(/C(N)=N/O)cc1 ?
PTHR1 ag: inactive; p53 reactivation: inactive; LDHA inh: inactive; BRCA1 expr up: 7.1µM; RGS4 inhibitor: inactive

How did Cc1ccc(OCC(=O)Nc2ccc3c(c2)OCO3)c(C)c1 do in these assays?
PTHR1 ag: inactive; p53 reactivation: inactive; LDHA inh: inactive; BRCA1 expr up: inactive; RGS4 inhibitor: inactive

Results for CC(C)(C)c1ccc(C(=O)NCCSc2c[nH]c3ccccc23)cc1 ?
LDHA inh: inactive

How did CCCNC(=O)c1cc(Cl)c(NC(=O)C2=C(C)OCCS2)cc1OC do in these assays?
PTHR1 ag: inactive; p53 reactivation: inactive; LDHA inh: inactive; BRCA1 expr up: inactive; RGS4 inhibitor: inactive

Results for Cn1cccc1-c1cc(C(=O)N/N=C/c2ccccc2Cl)[nH]n1 ?
PTHR1 ag: inactive; p53 reactivation: inconclusive; LDHA inh: inactive; BRCA1 expr up: 8.9µM; RGS4 inhibitor: inactive

Results for CSc1nc(-c2ccc(Cl)cc2)nn1S(=O)(=O)c1ccccc1 ?
PTHR1 ag: inactive; p53 reactivation: inconclusive; LDHA inh: inactive; BRCA1 expr up: inconclusive; RGS4 inhibitor: inactive

What do the screens show for `Cn1c(C(=O)NCC2CCCO2)cc2oc3ccccc3c21` (configuration not stated)?
PTHR1 ag: inactive; p53 reactivation: inactive; LDHA inh: inactive; BRCA1 expr up: 3.5µM; RGS4 inhibitor: inactive

How did CCOc1ccc(NC(=O)CN(c2ccc(OC)cc2)S(C)(=O)=O)cc1 do in these assays?
PTHR1 ag: inactive; p53 reactivation: inconclusive; LDHA inh: inactive; BRCA1 expr up: 11µM; RGS4 inhibitor: inactive

Results for S=C(Nc1ccc(Br)cc1)NC1CCCCC1 ?
PTHR1 ag: inactive; p53 reactivation: inconclusive; LDHA inh: inactive; BRCA1 expr up: 10µM; RGS4 inhibitor: inactive

What do the screens show for `CC(=O)Nc1ccc(-c2csc(NC3CC3)n2)c(F)c1`?
LDHA inh: inactive

How did COc1ccc(O)c(C(=O)CC(=O)c2ccncc2)c1 do in these assays?
PTHR1 ag: inactive; LDHA inh: inactive; BRCA1 expr up: 5.6µM; RGS4 inhibitor: inactive

What do the screens show for `CNC(=O)c1c(Cl)cnn1-c1ccc(C)cc1`?
PTHR1 ag: inactive; p53 reactivation: inactive; LDHA inh: inactive; BRCA1 expr up: 6.3µM; RGS4 inhibitor: inactive
